Results filed as inconclusive are left out. Values without a mark were called inactive. Active and inactive are the calls of the source. The call rests on the fitted dose curve; in most records, active means well fitted inhibition curve with a large enough effect; inconclusive means small, poorly fitted or top-dose-only effect; inactive means no such curve, though single readings can be large or run the other way.
target: Retinal dehydrogenase 2 (Homo sapiens) (UniProt O94788); experiment: qHTS for Inhibitors of the Aldehyde Dehydrogenase Family (ALDH1A2) Confirmation screens (AID 2061314); details: ALDH1A2 enzyme inhibition qHTS confirmation; series mostly up to 45.9 µM; activity, negative = inhibition: at the top concentration; further: nearly all actives have a fitted effect of over 65% in size; further: potency means the concentration at half of the fitted maximal effect; on activity, negative = inhibition: on the % scale 0 is the no-effect control and ±100 the full control effect

| SMILES | activity, negative = inhibition [%] | Potency | outcome |
| --- | --- | --- | --- |
| Cc1cc(C)n2nc(CNS(=O)(=O)c3cccc(Cl)c3)nc2n1 | -5.13 |  |  |
| COc1ccccc1-c1[nH]nc2ncc(C(=O)NCCc3ccccn3)nc12 |  | 39.8 µM (active) |  |
| O=C(c1nccc2ccccc12)N1CCc2nc3cc[nH]n3c(=O)c2C1 | 3.35 |  |  |
| CCOC(=O)c1ccccc1NC(=O)c1cnc(N2CCOCC2)c2ccccc12 | 4.38 |  |  |
| COc1cccc(-n2c(SCc3ccccc3C)nc3c([nH]c4ccccc43)c2=O)c1 | -24.5 |  |  |
| CCc1cnc2c(c1SCc1ccccc1C)c(=O)n(C)c(=O)n2C | -2.82 |  |  |
| Nc1c(-c2ccccc2)cc[nH]c1=O |  | 0.159 µM (active) |  |
| CC(=O)Nc1ccc(S(=O)(=O)N[C@@H]2C=C[C@@H](c3c(C)nn(-c4ccc(C(C)(C)C)cc4)c3C)C2)cc1 | 2.6 |  |  |
| O=C(CN(Cc1cccc2ccccc12)C1CC1)Nc1ccc(N2CCOCC2)cc1 |  | 11.3 µM (active) |  |
| O=c1cc2nc(-c3ccccc3)nc(SCc3cccc(Br)c3)n2[nH]1 | -3.29 |  |  |
| CC(C)Cn1c(=O)c(C(=O)NCc2cccs2)nc2cccnc21 | -19.6 |  |  |
| CCc1ccc(C(=O)c2cnc3ccc(C)cc3c2S(=O)(=O)c2ccc(OC)cc2)cc1 | -15.4 |  |  |
| COc1ccc(-c2nc(C(=O)Nc3ccc(C(C)=O)cc3)nn2-c2cccc(Cl)c2)cc1 | -13.7 |  |  |
| COc1cccc(-c2nnc(-c3ccccc3NC(=O)c3cccc(C(F)(F)F)c3)o2)c1 | -1.27 |  |  |
| Cc1cccn2c(=O)c3cc(C#N)c(=O)n(-c4nnc(SCc5ccc(Cl)cc5)s4)c3nc12 | -6.41 |  |  |
| Cc1ccc(Cc2nc3ccccc3nc2SCC(=O)Nc2cccc(C(F)(F)F)c2)cc1 | -26.5 |  |  |
| COc1ccc(NC(=O)c2cc(S(=O)(=O)N3CCOCC3)ccc2OC)cc1 | -27.1 |  |  |
| CN(C)C(=O)CN1C(=O)CO[C@H](c2ccc(NS(=O)(=O)c3cccc(F)c3)cc2)[C@H]1CO | -2.17 |  |  |
| Nc1c(-c2ccncc2)cc[nH]c1=O |  | 0.634 µM (active) |  |
| O=C1COc2cc([S+](=O)([O-])Nc3ccc(Cl)c(Cl)c3)c(Cl)cc2N1 |  | 14.2 µM (active) |  |

| SMILES | activity, negative = inhibition [%] | Potency | outcome |
| --- | --- | --- | --- |
| CN(C)C(=O)c1ccc(-c2cc[nH]c(=O)c2N)cc1 |  | 0.4 µM (active) |  |
| COc1ccc(NC(=O)CCc2c(C)nc3c(c2C)c(=O)n(C)c(=O)n3C)cc1OC | 0.614 |  |  |
| CCOCc1cc(CN2CCN(c3cccc(C(F)(F)F)c3)CC2)c(O)c2ncccc12 | -10.1 |  |  |
| Cc1nn(-c2ccc3nnc(C)n3n2)c(C)c1CCC(=O)Nc1ccc(OC(F)(F)F)cc1 |  |  | inactive |
| COc1ccc(S(=O)(=O)N2CCCCC2)cc1C(=O)Nc1cccc(C(F)(F)F)c1 | -27.6 |  |  |
| CN(CC1(CO)CC1)c1nccc(CCC(F)(F)F)n1 | 0.843 |  |  |
| Fc1cc(F)cc(Cc2nc3nccc(-c4cccnc4)n3n2)c1 | -19.3 |  |  |
| CC(C)CN1C(=O)CO[C@H](c2ccc(NS(=O)(=O)c3cccc(F)c3)cc2)[C@H]1CO | -11.4 |  |  |
| CCc1ccc(N(CC)C(=O)c2cn(C)c(=O)c3cc(OC)c(OC)cc23)cc1 | -2.63 |  |  |
| Cc1ccc(CCNC(=O)c2c(C)oc3nc(C)nc(N4CCOCC4)c23)cc1 | -16.9 |  |  |
| COc1ccc(NC(=O)c2ccco2)cc1NC(=O)c1ccccc1[N+](=O)[O-] | -13.4 |  |  |
| Cc1cccc(-c2nc3c(cnn3-c3ccccc3)c(=O)n2-c2ccc(Br)cc2)c1 | -14.4 |  |  |
| CC[C@H]1CN(C(=O)Nc2cccc(C(F)(F)F)c2)CC[C@H]1CC(=O)N(C)CCC#N | -9.54 |  |  |
| CCOc1ccccc1NC(=O)CN(C)S(=O)(=O)c1ccc(C(=O)N2CCOCC2)s1 | -2.89 |  |  |
| O=C(Nc1ccc(O)cc1)c1cccc(S(=O)(=O)N2CCOCC2)c1 | -3.2 |  |  |
| Cc1ccc(CN(C(=O)COc2ccc([N+](=O)[O-])cc2)c2ccccn2)cc1 |  |  | inactive |
| CC(C)Oc1ccc(CNC(=O)C2CCCCN2S(=O)(=O)c2ccc(F)cc2)cc1 (stereo not given) |  |  | inactive |
| COCCn1c(SCc2ccccc2F)nc2c([nH]c3ccccc32)c1=O | -23.4 |  |  |
| Cn1cnc(S(=O)(=O)N2CCC(C(=O)Nc3ccc(OC(F)(F)F)cc3)CC2)c1 | -8.87 |  |  |
| Cc1nn2c(=O)cc(COC(=O)c3ccc(F)cc3)nc2s1 | -3.77 |  |  |

target: Retinaldehyde dehydrogenase 3 (Homo sapiens) (UniProt P47895); experiment: qHTS for Inhibitors of the Aldehyde Dehydrogenase Family (ALDH1A3) Primary screen (AID 2061315); details: ALDH inhibition qHTS; series mostly up to 56 µM; activity change, negative = inhibition: at the top concentration;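 further: plate controls were DMSO vehicle for no effect and reference inhibitor for full effect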

| SMILES | activity change, negative = inhibition [%] |
| --- | --- |
| Nc1c(-c2ccccc2)cc[nH]c1=O | -3.86 |
| O=C(CN(Cc1cccc2ccccc12)C1CC1)Nc1ccc(N2CCOCC2)cc1 | -14.3 |
| Nc1c(-c2ccncc2)cc[nH]c1=O | 0.033 |
| O=C1COc2cc([S+](=O)([O-])Nc3ccc(Cl)c(Cl)c3)c(Cl)cc2N1 | -0.871 |
| CN(C)C(=O)c1ccc(-c2cc[nH]c(=O)c2N)cc1 | -5.17 |

— PubChem BioAssay (NCATS)
